# Experimental data taken from publication PMC7862700, “An all-to-all approach to the identification of sequence-specific readers for epigenetic DNA modifications on cytosine”.
# Key:
# Assay in all cases: DAPPL (digital affinity profiling via proximity ligation, sequencing); 10 mM Tris-HCl pH 7.5, 50 mM NaCl, 1 mM DTT, 4% glycerol, room temperature, 30 min; GST-TFs on glutathione beads, 16-mer random dsDNA library, 0.1% formaldehyde crosslink after washing; high values mean tight binding
# FLI1 = molecular target: T1, FLI1 (Homo sapiens, UniProt Q01543 1-452); conditions: protein: recombinant; tags: N-terminal GST; dsDNA, one strand shown
# T1 sequence: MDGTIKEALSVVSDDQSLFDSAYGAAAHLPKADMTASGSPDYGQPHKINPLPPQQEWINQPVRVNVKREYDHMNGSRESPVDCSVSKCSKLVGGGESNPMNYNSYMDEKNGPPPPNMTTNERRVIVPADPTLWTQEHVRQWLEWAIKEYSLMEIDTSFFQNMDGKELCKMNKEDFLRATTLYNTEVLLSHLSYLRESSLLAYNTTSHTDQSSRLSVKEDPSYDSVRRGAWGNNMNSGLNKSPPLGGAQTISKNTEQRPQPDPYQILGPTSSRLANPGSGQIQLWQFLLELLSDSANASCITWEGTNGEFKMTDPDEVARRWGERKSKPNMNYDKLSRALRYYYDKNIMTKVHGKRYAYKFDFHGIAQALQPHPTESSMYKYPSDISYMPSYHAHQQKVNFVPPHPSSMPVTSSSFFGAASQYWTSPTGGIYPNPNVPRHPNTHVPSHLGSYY
# Method in brief: (§1)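 Human transcription factors carrying a GST fusion were produced in yeast, bound to glutathione beads, tagged with DNA barcodes and pooled together with a tag-only sample. Each pool was held with 200 nmole of a random double-stranded 16-mer DNA library in Tris/NaCl/DTT/glycerol buffer for 30 min at room temperature, then washed, crosslinked in 0.1% formaldehyde, proximity-ligated with BsaI/T4 ligase (1 h, 37 °C), PCR-amplified and sequenced on an Illumina NextSeq500. Binding signal is the read frequency of each hexamer for a given factor divided by its frequency in the tag-only sample.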
# ELK1 = molecular target: T2, ELK1 (Homo sapiens, UniProt P19419 1-428); conditions: protein: recombinant; tags: N-terminal GST; dsDNA, one strand shown
# T2 sequence: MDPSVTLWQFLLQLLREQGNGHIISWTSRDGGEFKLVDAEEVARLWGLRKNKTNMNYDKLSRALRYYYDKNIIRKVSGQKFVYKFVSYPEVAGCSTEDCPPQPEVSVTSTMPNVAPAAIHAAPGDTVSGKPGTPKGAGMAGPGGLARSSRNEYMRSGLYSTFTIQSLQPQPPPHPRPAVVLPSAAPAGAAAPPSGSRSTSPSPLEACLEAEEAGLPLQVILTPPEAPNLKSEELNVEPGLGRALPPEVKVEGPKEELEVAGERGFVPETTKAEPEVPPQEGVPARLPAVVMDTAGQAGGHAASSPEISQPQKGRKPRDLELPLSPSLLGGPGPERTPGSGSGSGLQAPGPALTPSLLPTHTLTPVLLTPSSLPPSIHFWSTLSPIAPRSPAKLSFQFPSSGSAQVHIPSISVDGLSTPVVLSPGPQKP
# Method in brief: as §1
# GABPA = molecular target: T3, GABPA (Homo sapiens, UniProt Q06546 1-454); conditions: protein: recombinant; tags: N-terminal GST; dsDNA, one strand shown
# T3 sequence: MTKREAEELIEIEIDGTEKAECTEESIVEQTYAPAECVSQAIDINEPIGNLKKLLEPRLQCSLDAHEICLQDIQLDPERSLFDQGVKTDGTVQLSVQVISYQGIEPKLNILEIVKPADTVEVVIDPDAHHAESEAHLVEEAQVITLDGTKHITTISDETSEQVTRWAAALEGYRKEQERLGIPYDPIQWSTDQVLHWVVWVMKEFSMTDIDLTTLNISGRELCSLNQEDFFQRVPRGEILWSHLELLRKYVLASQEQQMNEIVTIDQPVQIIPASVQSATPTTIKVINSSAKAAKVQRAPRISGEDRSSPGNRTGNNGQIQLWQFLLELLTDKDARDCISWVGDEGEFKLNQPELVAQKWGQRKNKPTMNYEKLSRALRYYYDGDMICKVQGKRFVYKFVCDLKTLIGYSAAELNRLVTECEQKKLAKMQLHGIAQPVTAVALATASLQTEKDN
# Method in brief: as §1
# ERG = molecular target: T4, ERG (Homo sapiens, UniProt P11308 1-479); conditions: protein: recombinant; tags: N-terminal GST; dsDNA, one strand shown
# T4 sequence: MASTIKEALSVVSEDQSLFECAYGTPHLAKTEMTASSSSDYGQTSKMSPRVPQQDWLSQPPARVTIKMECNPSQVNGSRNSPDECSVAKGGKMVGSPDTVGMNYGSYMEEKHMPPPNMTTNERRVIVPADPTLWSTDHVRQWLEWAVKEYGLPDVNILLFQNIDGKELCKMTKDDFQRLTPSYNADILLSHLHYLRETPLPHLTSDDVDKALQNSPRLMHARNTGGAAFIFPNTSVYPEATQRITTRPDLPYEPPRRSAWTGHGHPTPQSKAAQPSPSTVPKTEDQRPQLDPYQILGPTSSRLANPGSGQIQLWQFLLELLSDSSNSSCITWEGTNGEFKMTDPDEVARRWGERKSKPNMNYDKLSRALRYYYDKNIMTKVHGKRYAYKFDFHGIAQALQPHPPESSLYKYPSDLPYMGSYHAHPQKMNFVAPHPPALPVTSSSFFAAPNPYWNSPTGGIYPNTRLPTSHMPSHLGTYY
# Method in brief: as §1
# ELF1 = ELF1 (Homo sapiens, UniProt P32519 1-619); conditions: protein: recombinant; tags: N-terminal GST; dsDNA, one strand shown
# Chain of ELF1 (P32519 whole entry): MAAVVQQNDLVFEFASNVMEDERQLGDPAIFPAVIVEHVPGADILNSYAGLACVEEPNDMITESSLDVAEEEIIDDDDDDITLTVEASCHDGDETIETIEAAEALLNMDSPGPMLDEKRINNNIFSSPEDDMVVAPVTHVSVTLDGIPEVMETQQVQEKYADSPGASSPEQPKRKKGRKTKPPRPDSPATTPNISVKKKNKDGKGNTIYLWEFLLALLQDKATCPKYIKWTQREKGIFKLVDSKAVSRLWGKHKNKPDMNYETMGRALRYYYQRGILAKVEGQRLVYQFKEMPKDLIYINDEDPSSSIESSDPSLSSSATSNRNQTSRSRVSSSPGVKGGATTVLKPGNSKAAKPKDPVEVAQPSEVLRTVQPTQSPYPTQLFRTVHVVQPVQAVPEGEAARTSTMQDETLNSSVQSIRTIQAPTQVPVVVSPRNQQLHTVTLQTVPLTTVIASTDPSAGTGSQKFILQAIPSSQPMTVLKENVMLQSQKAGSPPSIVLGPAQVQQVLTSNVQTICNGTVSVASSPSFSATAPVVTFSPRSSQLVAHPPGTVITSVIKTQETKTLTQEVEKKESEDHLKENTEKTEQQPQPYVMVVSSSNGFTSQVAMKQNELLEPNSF
# Method in brief: as §1
# EHF = molecular target: T5, EHF (Homo sapiens, UniProt Q9NZC4 1-300); conditions: protein: recombinant; tags: N-terminal GST; dsDNA, one strand shown
# T5 sequence: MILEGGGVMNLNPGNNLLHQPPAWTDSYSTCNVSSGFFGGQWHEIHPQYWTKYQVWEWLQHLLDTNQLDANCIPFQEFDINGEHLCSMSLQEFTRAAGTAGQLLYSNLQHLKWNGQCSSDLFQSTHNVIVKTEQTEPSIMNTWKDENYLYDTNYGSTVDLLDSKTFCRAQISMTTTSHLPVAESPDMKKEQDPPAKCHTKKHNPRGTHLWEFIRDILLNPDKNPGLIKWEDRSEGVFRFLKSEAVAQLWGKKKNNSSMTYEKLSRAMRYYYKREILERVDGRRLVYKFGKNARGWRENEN
# Method in brief: as §1
# SPI1 = SPI1 (Homo sapiens, UniProt P17947 1-270); conditions: protein: recombinant; tags: N-terminal GST; dsDNA, one strand shown
# Method in brief: as §1
# SPIB = SPIB (Homo sapiens, UniProt Q01892 1-262); conditions: protein: recombinant; tags: N-terminal GST; dsDNA, one strand shown
# Chain of SPIB (Q01892 whole entry): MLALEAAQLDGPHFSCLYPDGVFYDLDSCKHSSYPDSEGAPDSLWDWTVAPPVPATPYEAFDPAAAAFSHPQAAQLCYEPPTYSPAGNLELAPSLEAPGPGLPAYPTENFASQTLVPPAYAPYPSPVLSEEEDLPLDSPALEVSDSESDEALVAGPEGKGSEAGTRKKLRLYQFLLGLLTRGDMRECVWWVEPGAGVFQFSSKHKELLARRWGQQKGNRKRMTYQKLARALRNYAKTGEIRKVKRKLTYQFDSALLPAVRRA
# Method in brief: as §1
# ELK3 = molecular target: T6, ELK3 (Homo sapiens, UniProt P41970 1-407); conditions: protein: recombinant; tags: N-terminal GST; dsDNA, one strand shown
# T6 sequence: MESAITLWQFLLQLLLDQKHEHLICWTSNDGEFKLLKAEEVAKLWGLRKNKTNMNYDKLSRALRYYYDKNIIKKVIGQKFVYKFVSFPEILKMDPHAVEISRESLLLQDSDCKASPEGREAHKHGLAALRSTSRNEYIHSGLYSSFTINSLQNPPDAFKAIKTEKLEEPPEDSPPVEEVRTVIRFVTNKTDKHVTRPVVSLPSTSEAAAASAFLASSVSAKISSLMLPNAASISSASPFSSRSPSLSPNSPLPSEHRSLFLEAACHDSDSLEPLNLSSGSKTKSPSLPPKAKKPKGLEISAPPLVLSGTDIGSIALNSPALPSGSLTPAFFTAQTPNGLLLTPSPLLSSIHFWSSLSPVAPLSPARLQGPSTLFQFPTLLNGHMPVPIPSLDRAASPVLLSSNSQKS
# Method in brief: as §1
# FEV = molecular target: T7, FEV (Homo sapiens, UniProt Q99581 1-238); conditions: protein: recombinant; tags: N-terminal GST; dsDNA, one strand shown
# T7 sequence: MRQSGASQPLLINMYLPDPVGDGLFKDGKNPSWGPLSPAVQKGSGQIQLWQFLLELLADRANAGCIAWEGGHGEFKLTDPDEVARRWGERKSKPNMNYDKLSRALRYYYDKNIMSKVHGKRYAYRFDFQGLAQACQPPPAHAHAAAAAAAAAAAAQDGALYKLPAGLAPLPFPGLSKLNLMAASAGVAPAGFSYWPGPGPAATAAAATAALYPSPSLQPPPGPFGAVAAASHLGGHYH
# Method in brief: as §1
# ETV5 = ETV5 (Homo sapiens, UniProt P41161 1-510); conditions: protein: recombinant; tags: N-terminal GST; dsDNA, one strand shown
# Chain of ETV5 (P41161 whole entry): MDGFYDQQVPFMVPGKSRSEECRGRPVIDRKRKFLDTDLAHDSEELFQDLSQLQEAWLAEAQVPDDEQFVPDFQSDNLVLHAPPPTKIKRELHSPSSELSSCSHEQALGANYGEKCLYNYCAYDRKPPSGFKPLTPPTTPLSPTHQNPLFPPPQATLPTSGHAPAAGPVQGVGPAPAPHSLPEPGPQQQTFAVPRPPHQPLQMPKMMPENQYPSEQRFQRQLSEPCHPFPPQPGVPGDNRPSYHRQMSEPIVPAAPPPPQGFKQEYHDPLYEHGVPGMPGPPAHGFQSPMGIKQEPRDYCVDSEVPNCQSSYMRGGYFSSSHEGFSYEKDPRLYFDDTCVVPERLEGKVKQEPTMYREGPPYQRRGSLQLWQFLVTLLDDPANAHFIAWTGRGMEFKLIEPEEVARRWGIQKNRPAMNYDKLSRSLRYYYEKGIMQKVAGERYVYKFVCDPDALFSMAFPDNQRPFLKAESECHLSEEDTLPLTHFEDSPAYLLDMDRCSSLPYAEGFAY
# Method in brief: as §1
# HSF1 = HSF1 (Homo sapiens, UniProt Q00613 1-529); conditions: protein: recombinant; tags: N-terminal GST; chain copies: 3; dsDNA, one strand shown
# Chain of HSF1 (Q00613 whole entry): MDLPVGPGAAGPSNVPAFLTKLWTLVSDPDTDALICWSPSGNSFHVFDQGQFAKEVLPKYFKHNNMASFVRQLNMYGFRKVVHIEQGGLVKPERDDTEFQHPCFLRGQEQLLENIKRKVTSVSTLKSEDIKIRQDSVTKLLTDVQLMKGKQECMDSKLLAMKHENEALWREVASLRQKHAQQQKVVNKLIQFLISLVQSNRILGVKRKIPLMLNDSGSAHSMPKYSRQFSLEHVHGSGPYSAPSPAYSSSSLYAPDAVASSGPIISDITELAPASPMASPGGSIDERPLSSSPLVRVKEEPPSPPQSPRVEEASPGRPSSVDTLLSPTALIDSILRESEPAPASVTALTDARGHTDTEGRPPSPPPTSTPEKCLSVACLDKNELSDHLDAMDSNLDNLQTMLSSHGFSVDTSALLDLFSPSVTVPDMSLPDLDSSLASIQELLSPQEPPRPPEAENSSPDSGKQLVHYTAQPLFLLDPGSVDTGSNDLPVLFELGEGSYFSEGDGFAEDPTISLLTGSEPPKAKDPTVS
# Method in brief: as §1
# SPIC = molecular target: T8, SPIC (Homo sapiens, UniProt Q8N5J4 1-248); conditions: protein: recombinant; tags: N-terminal GST; dsDNA, one strand shown
# T8 sequence: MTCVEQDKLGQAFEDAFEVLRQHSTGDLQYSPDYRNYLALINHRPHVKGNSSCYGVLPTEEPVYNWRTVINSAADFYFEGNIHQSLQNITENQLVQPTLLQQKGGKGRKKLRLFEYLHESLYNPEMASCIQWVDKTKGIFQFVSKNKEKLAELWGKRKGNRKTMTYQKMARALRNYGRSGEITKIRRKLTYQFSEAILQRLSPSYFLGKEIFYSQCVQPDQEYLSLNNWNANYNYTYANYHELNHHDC
# Method in brief: as §1
# ELF4 = ELF4 (Homo sapiens, UniProt Q99607 1-663); conditions: protein: recombinant; tags: N-terminal GST; dsDNA, one strand shown
# Chain of ELF4 (Q99607 whole entry): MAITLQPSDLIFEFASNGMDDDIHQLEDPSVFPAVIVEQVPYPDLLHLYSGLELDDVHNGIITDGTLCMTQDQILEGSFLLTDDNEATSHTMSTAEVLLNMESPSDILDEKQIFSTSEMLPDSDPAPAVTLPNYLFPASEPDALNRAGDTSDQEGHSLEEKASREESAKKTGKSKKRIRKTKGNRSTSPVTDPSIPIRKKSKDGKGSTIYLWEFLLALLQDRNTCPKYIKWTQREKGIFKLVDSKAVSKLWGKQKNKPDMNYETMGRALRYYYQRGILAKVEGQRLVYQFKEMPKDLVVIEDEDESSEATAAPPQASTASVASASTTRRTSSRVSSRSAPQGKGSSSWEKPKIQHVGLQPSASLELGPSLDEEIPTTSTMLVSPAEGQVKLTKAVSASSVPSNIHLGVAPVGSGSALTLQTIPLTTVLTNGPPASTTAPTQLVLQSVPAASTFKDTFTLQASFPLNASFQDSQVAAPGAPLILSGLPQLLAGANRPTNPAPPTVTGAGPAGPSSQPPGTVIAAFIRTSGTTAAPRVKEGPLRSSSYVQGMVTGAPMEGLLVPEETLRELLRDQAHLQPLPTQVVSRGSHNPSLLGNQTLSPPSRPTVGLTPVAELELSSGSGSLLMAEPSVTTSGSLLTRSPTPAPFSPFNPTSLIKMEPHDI
# Method in brief: as §1
# ELK4 = molecular target: T9, ELK4 (Homo sapiens, UniProt P28324-2 1-405); conditions: protein: recombinant; tags: N-terminal GST; dsDNA, one strand shown
# T9 sequence: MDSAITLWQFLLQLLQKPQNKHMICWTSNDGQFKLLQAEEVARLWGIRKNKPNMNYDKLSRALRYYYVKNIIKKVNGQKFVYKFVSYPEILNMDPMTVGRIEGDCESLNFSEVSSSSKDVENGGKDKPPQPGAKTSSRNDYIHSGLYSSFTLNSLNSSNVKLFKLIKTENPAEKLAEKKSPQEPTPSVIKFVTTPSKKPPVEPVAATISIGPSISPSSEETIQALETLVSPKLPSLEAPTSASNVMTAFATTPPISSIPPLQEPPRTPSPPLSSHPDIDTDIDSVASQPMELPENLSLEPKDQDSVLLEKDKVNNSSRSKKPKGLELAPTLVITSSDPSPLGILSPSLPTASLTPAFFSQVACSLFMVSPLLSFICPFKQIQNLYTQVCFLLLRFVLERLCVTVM
# Method in brief: as §1
# ETV2 = molecular target: T10, ETV2 (Homo sapiens, UniProt O00321 1-342); conditions: protein: recombinant; tags: N-terminal GST; dsDNA, one strand shown
# T10 sequence: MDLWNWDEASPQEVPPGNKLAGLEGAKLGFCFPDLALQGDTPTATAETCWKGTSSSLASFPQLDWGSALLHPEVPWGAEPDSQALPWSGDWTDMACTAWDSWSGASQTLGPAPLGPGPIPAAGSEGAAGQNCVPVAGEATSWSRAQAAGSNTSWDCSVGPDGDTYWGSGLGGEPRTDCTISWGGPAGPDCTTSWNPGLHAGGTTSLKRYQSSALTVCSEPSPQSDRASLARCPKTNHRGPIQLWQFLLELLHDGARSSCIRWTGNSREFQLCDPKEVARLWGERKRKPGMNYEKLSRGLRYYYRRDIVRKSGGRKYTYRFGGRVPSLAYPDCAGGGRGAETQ
# Method in brief: as §1
# ELF3 = molecular target: T11, ELF3 (Homo sapiens, UniProt P78545 1-371); conditions: protein: recombinant; tags: N-terminal GST; dsDNA, one strand shown
# T11 sequence: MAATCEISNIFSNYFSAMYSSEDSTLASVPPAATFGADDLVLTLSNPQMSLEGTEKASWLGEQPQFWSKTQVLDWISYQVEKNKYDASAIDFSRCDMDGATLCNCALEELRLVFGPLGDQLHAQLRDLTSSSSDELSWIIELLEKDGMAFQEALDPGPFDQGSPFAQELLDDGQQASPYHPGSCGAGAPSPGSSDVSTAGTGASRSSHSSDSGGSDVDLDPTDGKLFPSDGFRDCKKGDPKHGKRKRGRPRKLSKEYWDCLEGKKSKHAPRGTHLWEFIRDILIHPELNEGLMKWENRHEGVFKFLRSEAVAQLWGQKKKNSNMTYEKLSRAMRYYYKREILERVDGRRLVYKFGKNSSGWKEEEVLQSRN
# Method in brief: as §1
# CRX = CRX (Homo sapiens, UniProt O43186 1-299); conditions: protein: recombinant; tags: N-terminal GST; dsDNA, one strand shown
# Chain of CRX (O43186 whole entry): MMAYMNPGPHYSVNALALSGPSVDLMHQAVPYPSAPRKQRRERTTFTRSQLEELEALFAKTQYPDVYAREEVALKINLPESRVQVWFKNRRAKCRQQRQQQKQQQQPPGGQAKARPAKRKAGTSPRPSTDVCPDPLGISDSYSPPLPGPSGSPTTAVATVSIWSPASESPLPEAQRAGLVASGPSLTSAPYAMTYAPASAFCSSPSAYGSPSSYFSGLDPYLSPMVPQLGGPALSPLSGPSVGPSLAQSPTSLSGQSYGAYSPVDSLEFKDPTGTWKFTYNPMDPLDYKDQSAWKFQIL
# Method in brief: as §1
# ETV1 = ETV1 (Homo sapiens, UniProt P50549 1-477); conditions: protein: recombinant; tags: N-terminal GST; dsDNA, one strand shown
# Chain of ETV1 (P50549 whole entry): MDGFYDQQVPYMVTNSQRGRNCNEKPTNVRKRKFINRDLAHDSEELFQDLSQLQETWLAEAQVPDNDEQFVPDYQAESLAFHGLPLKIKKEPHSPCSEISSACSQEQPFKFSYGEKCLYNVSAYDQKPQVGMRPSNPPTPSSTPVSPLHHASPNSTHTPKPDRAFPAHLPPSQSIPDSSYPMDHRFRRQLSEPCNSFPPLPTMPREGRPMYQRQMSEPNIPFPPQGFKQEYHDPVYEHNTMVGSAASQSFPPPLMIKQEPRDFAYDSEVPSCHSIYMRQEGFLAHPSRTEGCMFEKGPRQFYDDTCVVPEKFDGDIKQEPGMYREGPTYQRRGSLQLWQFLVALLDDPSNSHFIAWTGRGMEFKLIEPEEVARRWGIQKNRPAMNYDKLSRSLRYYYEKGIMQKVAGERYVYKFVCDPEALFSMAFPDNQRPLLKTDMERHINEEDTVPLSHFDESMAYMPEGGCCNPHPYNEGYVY
# Method in brief: as §1
sequence,measurement,setting,value
CTGGCA,binding signal,FLI1,"1.33 fold enrichment (6-mer frequency, TF over GST control)"
same,binding signal,ELK1,"1.28 fold enrichment (6-mer frequency, TF over GST control)"
same,binding signal,GABPA,"1.39 fold enrichment (6-mer frequency, TF over GST control)"
same,binding signal,ERG,"1.2 fold enrichment (6-mer frequency, TF over GST control)"
same,binding signal,ELF1,"1.26 fold enrichment (6-mer frequency, TF over GST control)"
same,binding signal,EHF,"1.23 fold enrichment (6-mer frequency, TF over GST control)"
same,binding signal,SPI1,"1.22 fold enrichment (6-mer frequency, TF over GST control)"
same,binding signal,SPIB,"1.29 fold enrichment (6-mer frequency, TF over GST control)"
same,binding signal,ELK3,"1.43 fold enrichment (6-mer frequency, TF over GST control)"
same,binding signal,FEV,"1.27 fold enrichment (6-mer frequency, TF over GST control)"
same,binding signal,ETV5,"1.21 fold enrichment (6-mer frequency, TF over GST control)"
same,binding signal,HSF1,"1.62 fold enrichment (6-mer frequency, TF over GST control)"
same,binding signal,SPIC,"1.28 fold enrichment (6-mer frequency, TF over GST control)"
same,binding signal,ELF4,"1.35 fold enrichment (6-mer frequency, TF over GST control)"
same,binding signal,ELK4,"1.27 fold enrichment (6-mer frequency, TF over GST control)"
same,binding signal,ETV2,"1.49 fold enrichment (6-mer frequency, TF over GST control)"
same,binding signal,ELF3,"1.3 fold enrichment (6-mer frequency, TF over GST control)"
same,binding signal,CRX,"1.19 fold enrichment (6-mer frequency, TF over GST control)"
same,binding signal,ETV1,"1.27 fold enrichment (6-mer frequency, TF over GST control)"
